From PubChem BioAssay (NCATS)
Records with an inconclusive call do not appear. The source made the active and inactive calls. Calls come from the whole dose curve; as a rule, active = well fitted inhibition curve with a large enough effect; inconclusive = small, poorly fitted or top-dose-only effect; inactive = flat fitted curve, though single readings scatter.

Tested on: not listed separately
Assay: qHTS drug screen for cell cycle checkpoint inhibitors in PARPi-resistant BRCA-mutant ovarian cancer cell lines. (AID 1963452)
Conditions: PEO1/OlaR viability, CellTiter-Glo luminescence, 96 h; measured here: PEO4 Z-AUC; stronger effect = lower value
Method in brief: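 PEO1, PEO4 and PEO1/OlaR ovarian cancer cells, 600 per well, exposed 96 h at 37C to a dilution series. Viability read by CellTiter-Glo luminescence, normalized to DMSO and empty wells; activity summarized as Z-AUC.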

Compound | Z-AUC
CN1CCN(c2ccc3nc(-c4cc(C(C)(C)C)c(OCCCC(=O)NCCCN=[N+]=[N-])c(C(C)(C)C)c4)[nH]c3c2)CC1 | 0.156
NC(=O)c1cccc2c(NC(CN3CCC3)c3ccc(Cl)c(C(F)(F)F)c3)ncnc12 (stereo not drawn) | 0.205
O=c1cc(N2CCOCC2)oc2c(-c3ccc4c(c3)OCCO4)csc12 | -0.553
CCN(CC)CCNC(=O)c1c(C)[nH]c(/C=C2/C(=O)Nc3ccc(-c4csc(-c5ccccc5)n4)cc32)c1C | -0.34
Nc1nc2c(c(=O)[nH]1)N1CN(c3ccc(C(=O)N[C@@H](CCC(=O)O)C(=O)O)cc3)CC1CN2 (stereo partly drawn) | -0.345
Cc1c(C(=O)Nc2ccc(Oc3ccnc4[nH]cc(-c5ccccc5)c34)c(F)c2)c(=O)n(-c2ccc(F)cc2)n1C | 0.513
O=C1NC(=O)[C@@H](c2c[nH]c3ccccc23)[C@H]1c1cn2c3c(cccc13)CCC2 | -0.711
COC1CC(C(=O)c2ccc3c(N)ncc(-c4ccc(-c5cnn(C)c5)cc4)c3n2)C1 (stereo not drawn) | -1.1
COc1cc(C(N)=O)ccc1NC(=O)[C@@H]1N[C@@H](CC(C)(C)C)[C@@]2(C(=O)Nc3cc(Cl)ccc32)[C@H]1c1cccc(Cl)c1F | -0.498
COc1nnc2ccc(N3CCC(c4ccc(OCCN5CCN(C)C(=O)[C@H]5C)cc4)CC3)nn12 | -1.83

Tested on: not listed separately
Assay: qHTS profiling for inhibitors of Plasmodium falciparum proliferation (AID 504749);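 note: 0% = DMSO vehicle and full inhibition = artemisinin control; nearly all actives have a fitted effect of over 60% in size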
Conditions: P. falciparum in erythrocytes, SYBR Green DNA, 72 h; at 28.7 µM (top of the series); parasite line A
Method in brief: (§1)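 Three-day growth assay of blood-stage parasites in erythrocytes (0.3% parasitemia, 2.5% hematocrit) at 37 C, 5% CO2, quantified by SYBR Green DNA staining after overnight detergent lysis.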

Compound | activity, negative = inhibition
CN=C(N)NCCCC(N)C(=O)O (stereo not drawn) | 12.3% (inactive)
N[C@H](Cc1ccc(O)c(O)c1)C(=O)O | 9.99% (inactive)
CN1C(=O)CCC1c1cccnc1 (stereo not drawn) | 0.771% (inactive)

Same assay, conditions: P. falciparum in erythrocytes, SYBR Green DNA, 72 h; at 28.7 µM (top of the series); parasite line B

Compound | activity, negative = inhibition
CN=C(N)NCCCC(N)C(=O)O (stereo not drawn) | 12.2% (inactive)
N[C@H](Cc1ccc(O)c(O)c1)C(=O)O | 20.6% (inactive)
CN1C(=O)CCC1c1cccnc1 (stereo not drawn) | 4.61% (inactive)

Tested on: 3D7
Assay: as above
Conditions: P. falciparum in erythrocytes, SYBR Green DNA, 72 h; series mostly up to 28.7 µM; activity, negative = inhibition: at the top concentration
Method in brief: as §1

Compound | activity, negative = inhibition
CN=C(N)NCCCC(N)C(=O)O (stereo not drawn) | 0.343% (inactive)
N[C@H](Cc1ccc(O)c(O)c1)C(=O)O | 2.71% (inactive)
CN1C(=O)CCC1c1cccnc1 (stereo not drawn) | 9.06% (inactive)

Tested on: AA1029
Assay: as above
Conditions: P. falciparum in erythrocytes, SYBR Green DNA, 72 h; series mostly up to 28.7 µM; activity, negative = inhibition: at the top concentration
Method in brief: as §1

Compound | activity, negative = inhibition
CN=C(N)NCCCC(N)C(=O)O (stereo not drawn) | 4.93% (inactive)
N[C@H](Cc1ccc(O)c(O)c1)C(=O)O | 12.2% (inactive)
CN1C(=O)CCC1c1cccnc1 (stereo not drawn) | 7.29% (inactive)

Tested on: AS120
Assay: as above
Conditions: P. falciparum in erythrocytes, SYBR Green DNA, 72 h; series mostly up to 28.7 µM; activity, negative = inhibition: at the top concentration
Method in brief: as §1

Compound | activity, negative = inhibition
CN=C(N)NCCCC(N)C(=O)O (stereo not drawn) | 13.9% (inactive)
N[C@H](Cc1ccc(O)c(O)c1)C(=O)O | 10% (inactive)
CN1C(=O)CCC1c1cccnc1 (stereo not drawn) | 4.56% (inactive)

Tested on: ATS189
Assay: as above
Conditions: P. falciparum in erythrocytes, SYBR Green DNA, 72 h; series mostly up to 28.7 µM; activity, negative = inhibition: at the top concentration
Method in brief: as §1

Compound | activity, negative = inhibition
CN=C(N)NCCCC(N)C(=O)O (stereo not drawn) | 18.3% (inactive)
N[C@H](Cc1ccc(O)c(O)c1)C(=O)O | 8.89% (inactive)
CN1C(=O)CCC1c1cccnc1 (stereo not drawn) | 0.33% (inactive)

Tested on: ATS95
Assay: as above
Conditions: P. falciparum in erythrocytes, SYBR Green DNA, 72 h; series mostly up to 28.7 µM; activity, negative = inhibition: at the top concentration
Method in brief: as §1

Compound | activity, negative = inhibition
CN=C(N)NCCCC(N)C(=O)O (stereo not drawn) | 2.99% (inactive)
N[C@H](Cc1ccc(O)c(O)c1)C(=O)O | -4.41% (inactive)
CN1C(=O)CCC1c1cccnc1 (stereo not drawn) | 1.52% (inactive)

Tested on: C2A
Assay: as above
Conditions: P. falciparum in erythrocytes, SYBR Green DNA, 72 h; series mostly up to 28.7 µM; activity, negative = inhibition: at the top concentration
Method in brief: as §1

Compound | activity, negative = inhibition
CN=C(N)NCCCC(N)C(=O)O (stereo not drawn) | -9.22% (inactive)
N[C@H](Cc1ccc(O)c(O)c1)C(=O)O | 0.989% (inactive)
CN1C(=O)CCC1c1cccnc1 (stereo not drawn) | 5.21% (inactive)

Tested on: CP185
Assay: as above
Conditions: P. falciparum in erythrocytes, SYBR Green DNA, 72 h; series mostly up to 28.7 µM; activity, negative = inhibition: at the top concentration
Method in brief: as §1

Compound | activity, negative = inhibition
CN=C(N)NCCCC(N)C(=O)O (stereo not drawn) | 8.34% (inactive)
N[C@H](Cc1ccc(O)c(O)c1)C(=O)O | 12.6% (inactive)
CN1C(=O)CCC1c1cccnc1 (stereo not drawn) | 5.49% (inactive)

Tested on: CP191
Assay: as above
Conditions: P. falciparum in erythrocytes, SYBR Green DNA, 72 h; series mostly up to 28.7 µM; activity, negative = inhibition: at the top concentration
Method in brief: as §1

Compound | activity, negative = inhibition
CN=C(N)NCCCC(N)C(=O)O (stereo not drawn) | 4.79% (inactive)
N[C@H](Cc1ccc(O)c(O)c1)C(=O)O | 0.77% (inactive)
CN1C(=O)CCC1c1cccnc1 (stereo not drawn) | -1.11% (inactive)

Tested on: CP217
Assay: as above
Conditions: P. falciparum in erythrocytes, SYBR Green DNA, 72 h; series mostly up to 28.7 µM; activity, negative = inhibition: at the top concentration
Method in brief: as §1

Compound | activity, negative = inhibition
CN=C(N)NCCCC(N)C(=O)O (stereo not drawn) | 4.47% (inactive)
N[C@H](Cc1ccc(O)c(O)c1)C(=O)O | 3.64% (inactive)
CN1C(=O)CCC1c1cccnc1 (stereo not drawn) | 3.25% (inactive)

Tested on: CP237
Assay: as above
Conditions: P. falciparum in erythrocytes, SYBR Green DNA, 72 h; series mostly up to 28.7 µM; activity, negative = inhibition: at the top concentration
Method in brief: as §1

Compound | activity, negative = inhibition
CN=C(N)NCCCC(N)C(=O)O (stereo not drawn) | 1.05% (inactive)
N[C@H](Cc1ccc(O)c(O)c1)C(=O)O | 3.48% (inactive)
CN1C(=O)CCC1c1cccnc1 (stereo not drawn) | -9.34% (inactive)

Tested on: CP238
Assay: as above
Conditions: P. falciparum in erythrocytes, SYBR Green DNA, 72 h; series mostly up to 28.7 µM; activity, negative = inhibition: at the top concentration
Method in brief: as §1

Compound | activity, negative = inhibition
CN=C(N)NCCCC(N)C(=O)O (stereo not drawn) | 5.32% (inactive)
N[C@H](Cc1ccc(O)c(O)c1)C(=O)O | 10.7% (inactive)
CN1C(=O)CCC1c1cccnc1 (stereo not drawn) | 3.94% (inactive)

Tested on: CP247
Assay: as above
Conditions: P. falciparum in erythrocytes, SYBR Green DNA, 72 h; series mostly up to 28.7 µM; activity, negative = inhibition: at the top concentration
Method in brief: as §1

Compound | activity, negative = inhibition
CN=C(N)NCCCC(N)C(=O)O (stereo not drawn) | 5.54% (inactive)
N[C@H](Cc1ccc(O)c(O)c1)C(=O)O | 15.2% (inactive)
CN1C(=O)CCC1c1cccnc1 (stereo not drawn) | 0.509% (inactive)

Tested on: CP250
Assay: as above
Conditions: P. falciparum in erythrocytes, SYBR Green DNA, 72 h; series mostly up to 28.7 µM; activity, negative = inhibition: at the top concentration
Method in brief: as §1

Compound | activity, negative = inhibition
CN=C(N)NCCCC(N)C(=O)O (stereo not drawn) | -1.9% (inactive)
N[C@H](Cc1ccc(O)c(O)c1)C(=O)O | 4.46% (inactive)
CN1C(=O)CCC1c1cccnc1 (stereo not drawn) | -3.66% (inactive)

Tested on: CP252
Assay: as above
Conditions: P. falciparum in erythrocytes, SYBR Green DNA, 72 h; series mostly up to 28.7 µM; activity, negative = inhibition: at the top concentration
Method in brief: as §1

Compound | activity, negative = inhibition
CN=C(N)NCCCC(N)C(=O)O (stereo not drawn) | 1.99% (inactive)
N[C@H](Cc1ccc(O)c(O)c1)C(=O)O | -0.762% (inactive)
CN1C(=O)CCC1c1cccnc1 (stereo not drawn) | 4.89% (inactive)

Tested on: CP256
Assay: as above
Conditions: P. falciparum in erythrocytes, SYBR Green DNA, 72 h; series mostly up to 28.7 µM; activity, negative = inhibition: at the top concentration
Method in brief: as §1

Compound | activity, negative = inhibition
CN=C(N)NCCCC(N)C(=O)O (stereo not drawn) | 9.04% (inactive)
N[C@H](Cc1ccc(O)c(O)c1)C(=O)O | 14.3% (inactive)
CN1C(=O)CCC1c1cccnc1 (stereo not drawn) | -2.25% (inactive)

Tested on: CP260
Assay: as above
Conditions: P. falciparum in erythrocytes, SYBR Green DNA, 72 h; series mostly up to 28.7 µM; activity, negative = inhibition: at the top concentration
Method in brief: as §1

Compound | activity, negative = inhibition
CN=C(N)NCCCC(N)C(=O)O (stereo not drawn) | 6.76% (inactive)
N[C@H](Cc1ccc(O)c(O)c1)C(=O)O | -3.05% (inactive)
CN1C(=O)CCC1c1cccnc1 (stereo not drawn) | -12.2% (inactive)

Tested on: CP265
Assay: as above
Conditions: P. falciparum in erythrocytes, SYBR Green DNA, 72 h; series mostly up to 28.7 µM; activity, negative = inhibition: at the top concentration
Method in brief: as §1

Compound | activity, negative = inhibition
CN=C(N)NCCCC(N)C(=O)O (stereo not drawn) | 1.53% (inactive)
N[C@H](Cc1ccc(O)c(O)c1)C(=O)O | 3.44% (inactive)
CN1C(=O)CCC1c1cccnc1 (stereo not drawn) | 1.67% (inactive)

Tested on: CP286
Assay: as above
Conditions: P. falciparum in erythrocytes, SYBR Green DNA, 72 h; series mostly up to 28.7 µM; activity, negative = inhibition: at the top concentration
Method in brief: as §1

Compound | activity, negative = inhibition
CN=C(N)NCCCC(N)C(=O)O (stereo not drawn) | 0.639% (inactive)
N[C@H](Cc1ccc(O)c(O)c1)C(=O)O | -0.0983% (inactive)
CN1C(=O)CCC1c1cccnc1 (stereo not drawn) | 0.234% (inactive)

Tested on: DFO2036
Assay: as above
Conditions: P. falciparum in erythrocytes, SYBR Green DNA, 72 h; series mostly up to 28.7 µM; activity, negative = inhibition: at the top concentration
Method in brief: as §1

Compound | activity, negative = inhibition
CN=C(N)NCCCC(N)C(=O)O (stereo not drawn) | 11% (inactive)
N[C@H](Cc1ccc(O)c(O)c1)C(=O)O | 16.3% (inactive)
CN1C(=O)CCC1c1cccnc1 (stereo not drawn) | -3.92% (inactive)
